# PubChem BioAssay AID1987 (The Scripps Research Institute Molecular Screening Center, 2009)
# Among all 320,000 compounds or so, about 560 (0.17%) were called active. This excerpt belongs to a sample that is enriched for actives. A number with no mark means an inactive call.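 Rule for the calls: active = inhibition above the campaign's mean inhibition across all tested compounds plus 3 SD (cut at about 9.5% in these data); inactive = the rest.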
# Biological target: Serine/threonine-protein phosphatase 5 (Homo sapiens) (UniProt P53041)
# Sequence (P53041 whole entry, looked up): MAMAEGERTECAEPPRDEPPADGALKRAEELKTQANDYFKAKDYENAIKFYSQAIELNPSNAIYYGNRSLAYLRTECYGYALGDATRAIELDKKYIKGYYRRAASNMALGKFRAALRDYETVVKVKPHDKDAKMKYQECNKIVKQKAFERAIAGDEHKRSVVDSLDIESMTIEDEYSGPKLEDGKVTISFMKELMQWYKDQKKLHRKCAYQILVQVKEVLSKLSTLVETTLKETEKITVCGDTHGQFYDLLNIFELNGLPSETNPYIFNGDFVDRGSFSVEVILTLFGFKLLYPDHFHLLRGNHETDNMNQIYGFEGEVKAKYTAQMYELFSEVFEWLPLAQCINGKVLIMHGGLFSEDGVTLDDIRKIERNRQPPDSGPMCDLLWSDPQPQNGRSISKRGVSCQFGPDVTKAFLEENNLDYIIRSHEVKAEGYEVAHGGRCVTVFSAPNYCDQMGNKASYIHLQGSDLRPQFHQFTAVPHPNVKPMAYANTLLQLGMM
# Experiment: PP5 phosphatase inhibitors, primary screen, biochemical, fluorescence (AID 1987);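 note: 0% = DMSO only and 100% = 100 µM cantharidin control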
# Details: purified PP5c, OMFP substrate fluorescence; at 6.7 µM; hits give high values
row,SMILES,inhibition
1,CN(C(=O)CN1C(=O)/C(=C/c2ccc(Cl)cc2)SC1=S)C1CCS(=O)(=O)C1 (stereo not drawn),2.22%
2,Cc1ccc(S(=O)(=O)N(c2cccc(C)c2)C2CCS(=O)(=O)C2)cc1 (stereo not drawn),0.29%
3,COc1ccc(S(=O)(=O)N2CCOCC2)cc1NC(=O)CC1CC2CCC1C2 (stereo not drawn),-2.65%
4,CC(C)OC(=O)c1sc2nc3c(cc2c1N)C(=O)CCC3,-4.25%
5,O=C(C1=C[C@H](c2ccc(C(F)(F)F)cc2)C[C@H](OCc2ccc(CO)cc2)O1)N1CCN(Cc2ccccc2)CC1,9.64% (active)
6,COC(=O)c1ccccc1NC(=O)CSc1n[nH]c(-c2ccncc2)n1,2.98%
7,CNC(=S)NNC(=O)c1oc2nc(-c3ccccc3)cc(-c3ccco3)c2c1N,15% (active)
8,CC1(OC(=O)C2CCCC2)C(=O)C=C2C=C(c3ccc(C#N)cc3)OC=C2C1=O (stereo not drawn),-1.54%
9,COc1cccc(NC(=O)Nc2nnc(N3CCCCC3C)s2)c1 (stereo not drawn),3.58%
10,CC1CC(C)(C)n2c(O)c(N=NC(N)=S)c3cccc1c32 (stereo not drawn),3.55%
11,Cc1ccc(Cn2c(C)c3cnn(CC(=O)NCc4ccccn4)c(=O)c3c2C)cc1,-1.29%
12,O=C(NCc1cccc(Cl)c1)C1=CC=CN2CCS(=O)(=O)N=C12,0.61%
13,COc1cccc(CNC(=O)CCC2CCCN(C(=O)c3cc(C)[nH]n3)C2)c1 (stereo not drawn),-3.1%
14,O=C(OCc1cn(-c2ccc(Cl)c(Cl)c2)nn1)c1ccccc1Cl,1.67%
15,O=C(O)C1CCC(CNS(=O)(=O)c2ccc(Br)cc2)CC1 (stereo not drawn),-2.97%
16,CN(C)c1ccc(C(CC(=O)O)C(=O)O)cc1 (stereo not drawn),0.86%
17,CN(CC(=O)Nc1ccccc1Cl)C(=O)COc1cccc2c1OC(C)(C)C2,1.31%
18,CC(C)(C)S(=O)(=O)c1ccccc1-c1noc(-c2ccccc2)c1C(N)=O,-0.76%
19,O=C(O)c1cc(S(=O)(=O)Nc2ccc3cn[nH]c3c2)ccc1Br,4.94%
20,CC(C)C[C@H](NC(=O)C1CC(=O)N(c2ccc3c(c2)OCCO3)C1)C(=O)NC1CCCC1 (stereo partly drawn),-0.77%

row,SMILES,inhibition
1,COc1ccccc1C(=O)NCCC(=O)N(C)Cc1cccnc1,0.46%
2,CCC(C)Sc1nc(C)nc2c1c(=O)n(C)c(=O)n2C (stereo not drawn),2.18%
3,Cc1ccc(Nc2nc(N)nc(CSc3nnc(C)s3)n2)cc1,3.84%
4,C[C@@]12C(=O)N(c3cccc(Br)c3)C(=O)N1[C@H](c1ccc(Cl)cc1)[C@@H]1C(=O)N(C3CCCCC3)C(=O)[C@@H]12,9.7% (active)
5,Cc1c(C)c2c(OCC(=O)N[C@@H](C(=O)O)c3ccccc3)cc3c(c2oc1=O)CCC(C)(C)O3,2.43%
6,COc1ccc(CCNC(=S)NC(=O)/C=C/c2ccc(C)cc2)cc1OC,1.62%
7,Cc1nnc(SCc2nc3ccccc3nc2C)s1,12.1% (active)
8,CCn1c(C)nc2c1C(=O)c1ccccc1C2=O,-1.27%
9,CC(C)c1ccc(/C=C/C(=O)NCCCN2CCOCC2)cc1,0.61%
10,CCOC(=O)Nc1ccc2c(c1)N(C(=O)CN1CCN3CCCC3C1)c1ccccc1CC2 (stereo not drawn),10.7% (active)
11,Cn1cnnc1Sc1ccc(S(C)(=O)=O)cc1[N+](=O)[O-],-0.46%
12,Cc1nnc(SCC(=O)Nc2ncc3c(n2)CC(C)(C)CC3=O)s1,2.93%
13,O=C(COc1ccccc1)Nc1ccc(F)cc1,0.71%
14,CCCCn1c(N)c(N(CCC(C)C)C(=O)COC(=O)c2cccnc2OCC)c(=O)[nH]c1=O,0.18%
15,O=C(Cc1ccccc1Cl)N1CCOCC1,-1.76%
16,CCC(C(=O)NCCC(C)C)N(Cc1ccccc1Cl)C(=O)c1snc(C(N)=O)c1N (stereo not drawn),-2.16%
17,CN(CC(=O)NCc1ccc(Cl)cc1)S(=O)(=O)c1cccs1,3.27%
18,O=C(C1=C[C@H](C2CC2)C[C@H](OCc2ccc(CO)cc2)O1)N1CCN(Cc2ccccc2)CC1,1.72%
19,COCC1CCN(C(=O)c2ccc3oc(Cc4ccccc4)nc3c2)C1 (stereo not drawn),2.88%
20,CN1CCN(C(=O)Cn2c(C(F)(F)F)nc3ccccc32)CC1,0.08%

row,SMILES,inhibition
1,COc1ccccc1NC(=O)COC(=O)COc1ccccc1F,2.17%
2,CC(=O)c1c(C)[nH]c(C(=O)Nc2cc(S(=O)(=O)N(C)C)ccc2C)c1C,3.8%
3,COc1ccc(-c2cc(=O)oc3cc(OC(C)C(=O)Nc4ccc(CN5CCOCC5)cc4)ccc23)cc1 (stereo not drawn),4.28%
4,Cc1cc(C)n(-c2nnc(N3CCN(c4ccccc4)CC3)nn2)n1,-0.74%
5,Cc1ccc(Cl)cc1NC(=O)CN1CCN(S(=O)(=O)N2CCOCC2)CC1,0.83%
6,CC(C)(C)NC(=O)c1cccc(NC(=O)Cc2ccc(Br)cc2)c1,3.17%
7,Cc1ccc(NC2=NC(c3ccccc3)n3c(nc(C)cc3=O)N2)cc1 (stereo not drawn),0.48%
8,COCCOC1CCN(C(=O)c2ccc(OC)c(OC3CCN(C(C)C)CC3)c2)CC1,0.82%
9,CC(C(=O)c1ccc(-c2ccccc2)cc1)[n+]1cccc(Br)c1 (stereo not drawn),0.21%
10,Cn1ccnc1SCC(=O)Nc1ccc2c(c1)OCCO2,2.87%
11,COCCCNC(=O)C1CC(=O)N(CCc2ccc(F)cc2)C1 (stereo not drawn),-1.89%
12,COc1ccc(NC(=O)CSc2nncc(=O)n2N)cc1OC,2.92%
13,CC1(C)CC(=O)C=C(NCCCN2CCCC2=O)C1,-3.07%
14,COc1ccc(N(CC(=O)NC2CCCC2)C(=O)CS(=O)CC(=O)Nc2ccc3c(c2)OCO3)cc1 (stereo not drawn),0.8%
15,Cc1ccc(CN2CCN(Cc3cccc(C)n3)CC2CCO)cc1 (stereo not drawn),0.2%
16,O=C1Oc2ccccc2C(=O)/C1=C/c1ccccc1O,4.64%
17,CC(C)(C)C(=O)Nc1c(Br)c(C2CC2)nn1-c1ccccc1,0.27%
18,CCOC(=O)c1c(NC(=O)C2CCN(S(=O)(=O)c3ccc(Cl)cc3)CC2)sc2c1CCCC2,0.34%
